Reference: ChEMBL document CHEMBL3988442, “University of Dundee, Small-Polar-MMV Screening Library” (2021)
In all, about 48,000 compounds went through this assay and about 13,000 (27%) showed an effect of 50% or more. The list shows a part of the results.

System: Wolbachia pipientis
Experiment: Anti-Wolbachia Cell-Based Screen
Format: functional
Parameters: scale not given: in the data most compounds retested in dose-response had high values
Settings: 5 µM

Compound	Percent Effect [%]
c1cc(CNCC2CNc3ccnn3C2)cc(OC2CCCCC2)n1 (configuration not stated)	87.88
Cc1nc(CN2CCN(C(=O)c3scnc3C)CC2)cs1	142.4
CSC(CNS(=O)(=O)c1cnn(C)c1)c1cccc(Cl)c1 (configuration not stated)	-0.2397
CC(=O)NCc1ccc(S(=O)(=O)NC(=O)c2ccc3c(c2)COC3)cc1	-5.848
CC(=O)N1CCCN(C(=O)c2csc(-c3ccc(C)cc3C)n2)CC1	-4.506
O=c1cc2c(nn1CN1CCN(c3cccc(Cl)c3)CC1)CCC2	-5.597
CCc1ccc(NC(=O)C2CCN(C(=O)COC)CC2)cc1	-3.205
Cc1ccc(NCCNC(=O)c2cc(CC(C)C)n[nH]2)nn1	121
Cc1nn(C)cc1-c1ccnc(N(C)Cc2ccon2)n1	9.555
CCN1CC(C(=O)N2CCC(Oc3ccccc3C)CC2)CC1=O (configuration not stated)	-3.691
O=C(COC[C@@]12CCC[C@@H]1CN(C1CCCC1)C2)N1CCCC1.O=C(O)C(F)(F)F	93.22
Cc1noc(CNc2ccc(CC(=O)N3CCSCC3)cc2)n1	-10.08
COCCCNC(=O)CN(C)C(=O)c1cc(C)ccc1O	-8.655
CN1CCN(C(=O)C2SCCc3sccc32)CC1 (configuration not stated)	-4.064
COc1ccc(CCC(=O)NC2CCC(O)CC2)cc1OC (configuration not stated)	-0.04658
O=C(NCCCN1CCCCC1)c1ccc(-n2ccc3ccccc32)s1	-1.697
COCc1ccccc1C(=O)N(C)Cc1ncc(C)c(OC)c1C	29.72
CCOC[C@]12COC[C@H]1CN(Cc1ccc3c(c1)OCO3)C2.O=C(O)C(F)(F)F	94.03
CCn1ccnc1-c1nc2cc(S(=O)(=O)N3CCCC3)ccc2n1C	-1.841
CCn1nc(C)c(CN(CCOC)C(=O)c2ccc(=O)[nH]n2)c1C	-5.597
CSc1ncc(C(=O)N2CCC(O)(CN3CCOCC3)C(C)(C)C2)cn1 (configuration not stated)	-3.216
CN1C[C@H]2CN(Cc3cccc(OC(F)(F)F)c3)CCN2C1=O	-0.9762
Cc1cc(-c2cnc(NCc3ccncc3)nc2C(C)C)on1	155.1
c1ncn(CC2CN(CC3CCCCC3)CCO2)n1 (configuration not stated)	107.8

Compound	Percent Effect [%]
Cc1nnc(SC2CCN(c3sccc3C#N)C2=O)s1 (configuration not stated)	109.2
CCN(C1CCS(=O)(=O)C1)S(=O)(=O)c1cccc2cc(C)cnc12 (configuration not stated)	2.36
CN(C)C(=O)CN1C[C@@H]2CC[C@H](C1)N(Cc1cc(F)ccc1F)C2	15.49
CCn1cc(CN2CCC(CCC(=O)Nc3ccccc3Cl)CC2)cn1	5.103
CS(=O)(=O)N1CCC(C(=O)NC(Cc2ccsc2)c2ccccn2)CC1 (configuration not stated)	-12.55
CC(C)c1ocnc1C(=O)NC(c1nnc2n1CCNCC2)C(C)C (configuration not stated)	15.04
CCn1nc2c(cc1=O)CN(Cc1cc(C)on1)CC2	0.747
CCOc1ccc(-c2ccnc(COc3ccccc3)n2)cc1C(=O)O	-3.347
O=C(CN1C(=O)CCNC1=O)N1CCC2(CCc3ccccc32)CC1	-1.469
CC(C)C1SCC(=O)Nc2c1cnn2-c1ccc(Cl)cc1F (configuration not stated)	70.31
N#Cc1ccc(C(=O)N2CCOC[C@H](Oc3cnccn3)C2)cc1	-4.484
NC(=O)COc1cccc(C(=O)N2CCCC(n3cccn3)C2)c1 (configuration not stated)	-6.954
Cc1nc(C)n(CC2CCCCN2Cc2cscn2)n1 (configuration not stated)	10.69
Cc1noc(C)c1CN1CCc2ncnc(-c3cnn(C)c3)c2CC1.O=C(O)C(F)(F)F	103.6
O=C(C1CCCC1)N1CCN(Cc2nc(-c3ccco3)no2)CC1	3.823
COCC(=O)N1Cc2nccn2CC(Cn2ncccc2=O)C1 (configuration not stated)	110.2
CN(C)c1cnn(CC(=O)N2Cc3ccccc3C2)c(=O)c1	8.607
CCC(CN1CCCCC1)NC(=O)C1(c2cccc(F)c2)CC1.O=C(O)CC(O)(CC(=O)O)C(=O)O (configuration not stated)	128.4
CCn1cnnc1CNC(=O)N1CCN(Cc2ccccc2)CC1	4.693
CCOC1COC2(CCN(CC3CC3)CC2)C1.O=C(O)C(F)(F)F (configuration not stated)	97.53
NC(=O)N1CCCC(c2nc(-c3cccnn3)no2)C1 (configuration not stated)	-17.63
CC(=O)NCC(=O)N1Cc2nccn2CC(CN(C)C(C)C)C1.O=C(O)C(F)(F)F (configuration not stated)	-7.594
O=S(=O)(Nc1ccc(N2CCOCC2)cn1)c1ccc(F)cc1	-10.45
O=C(NCC1CC1)[C@@H]1CCO[C@@H]2CCN(CCc3ccccc3)C[C@H]21.O=C(O)C(F)(F)F	103.2

Compound	Percent Effect [%]
CCN1CC2(CCC1=O)CCN(Cc1cccc(C#N)c1)CC2	-7.959
Cn1ccnc1CN1C[C@@H](CN2CCCC2)[C@@H](CO)C1	2.193
O=C(OCc1ccccc1)N1CC[C@H]2CC(CO)O[C@@H]2C1 (some centres not stated)	-8.669
Cc1nccnc1CN1CCC2(CCCN(C3CCOCC3)C2=O)C1 (configuration not stated)	1.539
Cc1cc(C)n(C2CCN(S(=O)(=O)N3CCOCC3)CC2)n1	108
O=C(c1ccco1)N1CC[C@H]2[C@H]1CCN2S(=O)(=O)C1CC1	-8.248
COC(=O)N1CCC2(CC1)CC(c1ccccc1)CN(C)C2 (configuration not stated)	-13.78
Cc1ccc(CNC(=O)NC(C)Cn2cccn2)cn1 (configuration not stated)	102.7
CCCn1ncnc1C(C)NC(=O)CC1CCN(C(C)C)CC1 (configuration not stated)	-1.645
Cc1cccc(COc2ccc(C(C)NC(=O)CNC(N)=O)cc2)c1 (configuration not stated)	98.3
O=C(O)C(F)(F)F.O=S(=O)(Cc1ccccc1)N1CCCn2cnc(CN3CCCC3)c2C1	-19.91
Cn1nc2c(cc1=O)CN(CC(=O)Nc1cc(C(C)(C)C)no1)CC2	4.087
COC(=O)c1ccoc1CN(C)Cc1ccccc1	118.1
c1cncc(N2CCOC3(CCCN(c4nncs4)C3)C2)c1 (configuration not stated)	-20.57
c1cncc(N2CCCn3nnc(CN4CCOCC4)c3C2)c1	107.9
Cc1ncsc1CN1CCOC(C)(C(=O)N(C)C)C1 (configuration not stated)	112.2
Cc1cc(S(=O)(=O)Nc2cccc(OC(F)F)c2)sc1C(=O)O	-5.292
COc1c(C(=O)N2CCC(COCc3ccccc3)C2)c(C)nn1C (configuration not stated)	-0.4444
Cc1ccc(C(=O)N2C[C@@H](OCC3CCOCC3)[C@H]3OCCC[C@H]32)o1	-9.797
Cc1[nH]nc2ncc(C(=O)N3CCN(CC(C)C)CC3)cc12	0.1242
Cn1cnnc1S(=O)(=O)C1CCN(C(=O)c2ccsc2)CC1	-15.33
Cc1ocnc1C(=O)N1CCN(C(=O)CC(C)C)[C@@H]2CS(=O)(=O)C[C@@H]21	-7.127
O=C(N1CCCC(n2cncn2)C1)C1(c2cccc(F)c2)CC1 (configuration not stated)	123
O=c1ccc2c(n1Cc1cccnc1)CCC(NCc1cccnc1)C2 (configuration not stated)	-5.878
